Some test systems named below: NCI-H23 lung; NCI-H226 lung; NCI-H322M lung; HOP-62 NSCLC; NCI-H460 lung; NCI-H522 lung; A549/ATCC NSCLC; 786-0 renal; COLO 205 colon; DU-145 prostate; K-562 leukemia; MALME-3M melanoma; MDA-MB-231 breast; RXF 393 renal; SF-268 CNS; SF-295 CNS; SF-539 CNS; UACC-257 melanoma; M14 melanoma.
What all share (test): NCI-60 one-dose screen, 48 h (100 = growth as untreated, 0 = no growth, -100 = all killed)
Holding throughout (details): 10 µM

Structures are written as SMILES. About 83,000 compounds went through this panel and 20% of them were active in at least one assay; those are over-represented in the sample as a whole.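 Testing used 96-well plates and a 48-hour single-concentration exposure. Example: -40 means 40% of the starting cells died.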 Values without a mark were called inactive. Active and inactive are the calls of the source. The calls were made as follows: active = growth percent below 10; inactive = the rest.

`Cc1ccc(C(O)C2CC2)cc1` (stereo unspecified): the growth with NCI-H23 lung was 103%; in the experiment on NCI-H226 lung it was 91.9%; with NCI-H322M lung, 97.1%; with HOP-62 NSCLC it was 106%; in the experiment with NCI-H460 lung it was 103%; with NCI-H522 lung it was 107%. Besides, the growth was 95.9% with A549/ATCC NSCLC; 103% in the experiment with 786-0 renal; 110% with COLO 205 colon; 113% with DU-145 prostate; 98.6% in the experiment on K-562 leukemia; 101% in the experiment with MALME-3M melanoma. In addition, the growth was 105% in the experiment on MDA-MB-231 breast; 102% in the experiment with RXF 393 renal; 108% in the experiment with SF-268 CNS; 97% in the experiment with SF-295 CNS; 96.7% in the experiment with SF-539 CNS; 89.5% in the experiment with UACC-257 melanoma. Further, in the experiment with M14 melanoma, the growth was 109%.

As to `CCCCCCCCCCC(C)Br` (stereo unspecified), the growth in the experiment with NCI-H23 lung is 102%; in the experiment with NCI-H226 lung, 101%; with NCI-H322M lung, 94.5%; with HOP-62 NSCLC, 119%; in the experiment on NCI-H460 lung, 113%; in the experiment with NCI-H522 lung, 104%. The growth with A549/ATCC NSCLC is 97.1%; in the experiment on 786-0 renal, 97%; in the experiment with COLO 205 colon, 110%; with DU-145 prostate, 113%; with K-562 leukemia, 93.2%; with MALME-3M melanoma, 104%. For the same compound, the growth in the experiment with MDA-MB-231 breast is 113%; in the experiment with RXF 393 renal, 103%; in the experiment with SF-268 CNS it was 113%; in the experiment on SF-295 CNS, 94.9%; in the experiment with SF-539 CNS, 110%; with UACC-257 melanoma, 101%. Further, the growth in the experiment with M14 melanoma is 112%.

In the case of `COc1cc2nc3cc([N+](=O)[O-])ccc3c(Cl)c2cc1OC`, the growth in the experiment on NCI-H23 lung was 98.6%; in the experiment on NCI-H226 lung it was 56.3%; with NCI-H322M lung it was 103%; in the experiment on HOP-62 NSCLC, 111%; with NCI-H460 lung it was 109%; in the experiment on NCI-H522 lung, 70.7%. Besides, the growth in the experiment on A549/ATCC NSCLC was 95.7%; in the experiment with 786-0 renal, 104%; in the experiment with COLO 205 colon, 112%; in the experiment on DU-145 prostate, 103%; with K-562 leukemia it was 98.8%; with MALME-3M melanoma it was 94.5%. The growth with MDA-MB-231 breast was 99.4%; with RXF 393 renal, 120%; with SF-268 CNS, 99.8%; in the experiment with SF-295 CNS, 103%; in the experiment with SF-539 CNS, 96.4%; in the experiment on UACC-257 melanoma it was 93.1%. The growth with M14 melanoma was 96.6%.

For the compound `S=c1[nH]ccn1-c1ccccc1Cl`, the growth with NCI-H23 lung is 112%; in the experiment on NCI-H226 lung, 113%; in the experiment on NCI-H322M lung, 133%; in the experiment with HOP-62 NSCLC, 112%; in the experiment with NCI-H460 lung, 117%; in the experiment with NCI-H522 lung, -30.9% (active). In addition, the growth is 53.8% with A549/ATCC NSCLC; 109% in the experiment on 786-0 renal; 117% in the experiment with COLO 205 colon; 106% in the experiment on DU-145 prostate; 101% in the experiment with K-562 leukemia; 120% in the experiment with MALME-3M melanoma. In addition, the growth in the experiment with MDA-MB-231 breast is 120%; with RXF 393 renal, 114%; in the experiment with SF-268 CNS, 108%; in the experiment with SF-295 CNS, 100%; with SF-539 CNS, 103%; in the experiment on UACC-257 melanoma, 22.9%. For the same compound, in the experiment with M14 melanoma, the growth is 108%.

Consider `CCCCC(O)c1ccccc1` (stereo unspecified), for which the growth with NCI-H23 lung was 96.5%; in the experiment on NCI-H226 lung, 97.2%; with NCI-H322M lung, 101%; in the experiment with HOP-62 NSCLC it was 110%; in the experiment with NCI-H460 lung, 105%; with NCI-H522 lung it was 108%. Also, the growth with A549/ATCC NSCLC is 100%; in the experiment with 786-0 renal it was 104%; in the experiment on COLO 205 colon it was 105%; with DU-145 prostate, 108%; in the experiment on K-562 leukemia, 94%; with MALME-3M melanoma, 102%. In addition, the growth in the experiment on MDA-MB-231 breast was 116%; in the experiment on RXF 393 renal, 107%; with SF-268 CNS, 98.6%; with SF-295 CNS it was 104%; in the experiment with SF-539 CNS it was 106%; in the experiment on UACC-257 melanoma, 101%. In addition, the growth with M14 melanoma was 109%.

Turning to `Cc1cccc([N+](=O)[O-])c1Cl`, the growth in the experiment with NCI-H23 lung was 96.4%; in the experiment with NCI-H226 lung it was 98.2%; with NCI-H322M lung, 105%; in the experiment with HOP-62 NSCLC, 103%; in the experiment on NCI-H460 lung it was 108%; in the experiment on NCI-H522 lung, 116%. Moreover, the growth was 104% in the experiment on A549/ATCC NSCLC; 102% in the experiment with 786-0 renal; 109% with COLO 205 colon; 105% in the experiment on DU-145 prostate; 119% in the experiment on K-562 leukemia; 109% in the experiment on MALME-3M melanoma. The growth with MDA-MB-231 breast is 113%; in the experiment with RXF 393 renal, 103%; in the experiment on SF-268 CNS, 101%; with SF-295 CNS it was 104%; in the experiment on SF-539 CNS, 105%; with UACC-257 melanoma, 105%. Moreover, in the experiment on M14 melanoma, the growth was 106%.

With `Oc1ccc2c(c1)OCC1(O)Cc3cc(O)c(O)cc3C21` (stereo unspecified), the growth in the experiment on NCI-H23 lung is 86.9%; with NCI-H226 lung, 98.2%; with NCI-H322M lung, 103%; with HOP-62 NSCLC it was 82.2%; with NCI-H460 lung, 112%; in the experiment on NCI-H522 lung, -34.1% (active). In addition, the growth was 93.7% in the experiment on A549/ATCC NSCLC; 95.2% with 786-0 renal; 165% in the experiment with COLO 205 colon; 99.1% with DU-145 prostate; 20.7% in the experiment on K-562 leukemia; 88.8% with MALME-3M melanoma. For the same compound, the growth was 93.2% in the experiment with MDA-MB-231 breast; 89.1% in the experiment on RXF 393 renal; 96.8% in the experiment on SF-268 CNS; 97.1% with SF-295 CNS; 91.7% in the experiment with SF-539 CNS; 96.6% in the experiment on UACC-257 melanoma. Further, in the experiment with M14 melanoma, the growth was 90.6%.

With `S=c1sc2ccccc2n1CN1CCCCC1`, the growth in the experiment on NCI-H23 lung is 95.9%; in the experiment with NCI-H226 lung, 92.9%; with NCI-H322M lung, 99.1%; with HOP-62 NSCLC it was 89.7%; in the experiment on NCI-H460 lung, 102%; in the experiment on NCI-H522 lung, 82.3%. Moreover, the growth is 99.2% with A549/ATCC NSCLC; 105% in the experiment with 786-0 renal; 103% in the experiment with COLO 205 colon; 99.8% with DU-145 prostate; 124% with K-562 leukemia; 86.6% in the experiment on MALME-3M melanoma. The growth in the experiment with MDA-MB-231 breast is 98.4%; in the experiment with RXF 393 renal it was 110%; in the experiment with SF-268 CNS it was 92.5%; in the experiment on SF-295 CNS, 102%; in the experiment on SF-539 CNS it was 105%; in the experiment on UACC-257 melanoma it was 104%. In the experiment with M14 melanoma, the growth is 100%.

With `O=C(O)CCC(=O)OC(C1CO1)C(OC(=O)CCC(=O)O)C1CO1` (stereo unspecified), the growth with NCI-H23 lung was 102%; in the experiment on NCI-H226 lung, 96.5%; with NCI-H322M lung, 112%; with HOP-62 NSCLC it was 102%; in the experiment on NCI-H460 lung, 103%; in the experiment with NCI-H522 lung, 91%. Also, the growth was 97.4% in the experiment on A549/ATCC NSCLC; 103% in the experiment on 786-0 renal; 99.9% with COLO 205 colon; 105% with DU-145 prostate; 103% in the experiment on K-562 leukemia; 86.9% with MALME-3M melanoma. For the same compound, the growth with MDA-MB-231 breast is 130%; with RXF 393 renal it was 99.9%; in the experiment with SF-268 CNS it was 105%; in the experiment with SF-295 CNS, 92.3%; with SF-539 CNS, 95.2%; with UACC-257 melanoma it was 85%. The growth in the experiment on M14 melanoma was 98.9%.
